Legend:
Conditions in all cases: concentration: 1 μM, replicates: in singlicate; n = 1
[1] = test system: MAPKAPK5
[2] = test system: MARK1
[3] = test system: MARK2
[4] = test system: MARK3
[5] = test system: MARK4
[6] = test system: MAST1
[7] = test system: T1, MEK1
T1 construct: gene MAP2K1

[8] = test system: T2, MEK2
T2 construct: gene MAP2K2

[9] = test system: T3, MEK3
T3 construct: gene MAP2K3

[10] = test system: T4, MEK4
T4 construct: gene MAP2K4
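Note: KINOMEscan kinase panel screen.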

Row | Structure (SMILES) | %Inh [1] [%] | %Inh [2] [%] | %Inh [3] [%] | %Inh [4] [%] | %Inh [5] [%] | %Inh [6] [%] | %Inh [7] [%] | %Inh [8] [%] | %Inh [9] [%] | %Inh [10] [%]
1 | CCCCc1nn2ncccc2c1-c1ccnc(Nc2ccc(N3CCN(C)CC3)cc2)n1 [GW684941] | 0 | 0 | 0 | 32 | 0 | 31 | 0 | 0 | 0 | 32
2 | CSc1cccc2c(-c3ccncn3)c(-c3ccc(F)cc3)nn12 [GW514786] | 0 | 0 | 0 | 0 | 0 | 0 | 0 | 0 | 0 | 4
3 | O=C(Nc1cccc(-c2nn3ccccc3c2-c2ccnc(Nc3cccc(F)c3)n2)c1)c1c(F)ccc(F)c1Cl [GSK357952] | 0 | 0 | 3 | 3 | 0 | 0 | 0 | 15 | 0 | 25
4 | Nc1ncc(-c2cccnc2)c2scc(-c3ccc4c(c3)CCN4C(=O)Cc3ccccc3)c12 [GSK683281] | 0 | 0 | 0 | 19 | 0 | 0 | 0 | 1 | 0 | 66
5 | Cn1cc(-c2[nH]c3cc(NC(=O)[C@H](N)C4CCCCC4)cc4c3c2C=NNC4=O)cn1 | 0 | 83 | 88 | 88 | 91.8 | 87 | 65 | 67 | 46 | 14
6 | COc1cccc(C(=O)Nc2cccc(Oc3ccc4nc(NC(=O)C5CC5)cn4n3)c2)c1 | 0 | 17 | 0 | 0 | 10 | 0 | 28 | 43 | 15 | 0
7 | Cc1ccc(C(=O)Nc2ccc(Nc3ccnc4cc(-c5nccs5)ccc34)cc2O)cc1.Cl [GW494702] | 0 | 0 | 0 | 0 | 0 | 15 | 13 | 0 | 0 | 21
8 | COc1ccc(-c2coc3ccc(-c4nnc(SCc5ccc(OC)c(C(F)(F)F)c5)o4)cc23)cc1 | 23 | 5 | 2 | 0 | 4 | 13 | 13 | 22 | 10 | 30
9 | Cc1occc1-c1ncc(OC[C@@H](N)Cc2c[nH]c3ccccc23)cc1-c1ccc2[nH]nc(C)c2c1.O=C(O)C(F)(F)F [GSK682037] | 0 | 44 | 62 | 68 | 33 | 35 | 7 | 0 | 90.7 | 43
10 | c1ccc(Oc2ccc(Nc3ccnc4cc(-c5ccc(CNCCN6CCOCC6)o5)ccc34)cc2)nc1 [GW567145] | 0 | 0 | 0 | 0 | 0 | 34 | 90.8 | 94.2 | 0 | 0
